Results from PubChem BioAssay (NCATS).
Where “and” joins values, the source holds several entries; their conditions need not be identical. Equal values may be shown once. Records with an inconclusive call do not appear. A call without a number means that no potency is given here. A number with no mark means an inactive call. Calls of active or inactive are those of the source. Calls follow the shape of the dose curve; as a rule, active = well fitted curve in the direction sought with a large enough effect; inconclusive = small, poorly fitted or top-dose-only effect, or another doubt; inactive = no such curve, though single readings can be large; an effect the other way counts as inactive or inconclusive.

Experiments:
[1] = target: Cellular tumor antigen p53 (Homo sapiens) (UniProt P04637); experiment: Primary qHTS for small molecule compounds that upregulate eGFP-tagged delta133p53alpha (in N-terminal) cells. (AID 2060322); conditions: NCI-H358 eGFP-delta133p53alpha fluorescence, 24 h; activation: hits give high values; also: nearly all actives have a fitted effect of over 75% in size; also: potency is read from the fitted curve at half-maximal effect
Procedure, shortened: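 NCI-H358 cells pre-induced 24 h with 10 ng/ml doxycycline to express N-terminal eGFP-delta133p53alpha, then dosed 24 h at 37C without doxycycline; fixed, Hoechst-stained, GFP intensity by laser scanning cytometry, normalized to DMSO (0%) and 57.5 uM 5-azacytidine (100%).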

[2] = target: Aldehyde dehydrogenase, mitochondrial (Homo sapiens) (UniProt P05091); experiment: qHTS for Inhibitors of the Aldehyde Dehydrogenase Family (ALDH2) Primary screen (AID 2061308); conditions: ALDH2 enzyme inhibition qHTS, 1536-well; series mostly up to 56 µM; also: nearly all actives have a fitted effect of over 55% in size
[3] = target: Retinaldehyde dehydrogenase 3 (Homo sapiens) (UniProt P47895); experiment: qHTS for Inhibitors of the Aldehyde Dehydrogenase Family (ALDH1A3) Validation screen (AID 2061312); conditions: ALDH1A3 enzyme inhibition qHTS validation, fluorescence; series mostly up to 84.7 µM; also: nearly all actives have a fitted effect of over 45% in size
[4] = target: Retinaldehyde dehydrogenase 3 (Homo sapiens) (UniProt P47895); experiment: qHTS for Inhibitors of the Aldehyde Dehydrogenase Family (ALDH1A3) Primary screen (AID 2061315); conditions: ALDH inhibition qHTS; series mostly up to 56 µM
[5] = BET inhibitor-based combinations targeting novel dependencies in MECOM-rearranged (r) AML: OCI-AML3 cell line (AID 2202232); conditions: CellTiter-Glo luminescence, 48 h; Potency: OCI-AML3 viability; series mostly up to 46 µM; also: nearly all actives have a fitted effect of over 35% in size; also: potency is read from the fitted curve at half-maximal effect
Procedure, shortened: (§1)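 Luminescent ATP readout (CellTiter-Glo) after 48 hr drug exposure gives viability. Curves span 11 concentrations and are normalized to DMSO and empty wells. Activity is reported as area under the curve and its Z-transform within each cell line.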

[6] = BET inhibitor-based combinations targeting novel dependencies in MECOM-rearranged (r) AML: UCSD-AML1 cell line (AID 2202235); conditions: UCSD-AML1 AML cells viability, CellTiter-Glo, 48 h; series mostly up to 46 µM; also: nearly all actives have a fitted effect of over 40% in size; also: potency is read from the fitted curve at half-maximal effect
Procedure, shortened: (§2)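 Luminescent ATP readout (CellTiter-Glo, 15 min at room temperature) after 48 hr drug exposure gave viability. Dose-response curves, normalized to DMSO and empty-well controls, were summarized as area under the curve and its mean-centred Z-score.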

[7] = BET inhibitor-based combinations targeting novel dependencies in MECOM-rearranged (r) AML: AML-194 cell line (AID 2202237; also: nearly all actives have a fitted effect of over 40% in size; also: potency is read from the fitted curve at half-maximal effect); conditions: AML-194 (MECOM-r AML) viability, CellTiter-Glo, 48 h; series mostly up to 46 µM
Procedure, shortened: as §1

[8] = BET inhibitor-based combinations targeting novel dependencies in MECOM-rearranged (r) AML: MV-4-11 cell line (AID 2202233); conditions: MV-4-11 AML viability, CellTiter-Glo luminescence, 48 h; series mostly up to 46 µM; also: nearly all actives have a fitted effect of over 45% in size; also: potency is read from the fitted curve at half-maximal effect
Procedure, shortened: as §2

[9] = BET inhibitor-based combinations targeting novel dependencies in MECOM-rearranged (r) AML: HNT-34 cell line (AID 2202234); conditions: HNT-34 AML viability, CellTiter-Glo luminescence, 48 h; series mostly up to 46 µM; also: nearly all actives have a fitted effect of over 35% in size; also: potency is read from the fitted curve at half-maximal effect
Procedure, shortened: as §2

[10] = BET inhibitor-based combinations targeting novel dependencies in MECOM-rearranged (r) AML: AML-191 cell line (AID 2202236; also: nearly all actives have a fitted effect of over 35% in size; also: potency is read from the fitted curve at half-maximal effect); conditions: AML-191 viability, CellTiter-Glo luminescence, 48 h; series mostly up to 46 µM
Procedure, shortened: as §1

[11] = target: Retinal dehydrogenase 2 (Homo sapiens) (UniProt O94788); experiment: qHTS for Inhibitors of the Aldehyde Dehydrogenase Family (ALDH1A2) Confirmation screens (AID 2061314); conditions: ALDH1A2 enzyme inhibition qHTS confirmation; series mostly up to 45.9 µM; also: nearly all actives have a fitted effect of over 65% in size

Sequence of Cellular tumor antigen p53 (Homo sapiens) (P04637 whole entry, looked up): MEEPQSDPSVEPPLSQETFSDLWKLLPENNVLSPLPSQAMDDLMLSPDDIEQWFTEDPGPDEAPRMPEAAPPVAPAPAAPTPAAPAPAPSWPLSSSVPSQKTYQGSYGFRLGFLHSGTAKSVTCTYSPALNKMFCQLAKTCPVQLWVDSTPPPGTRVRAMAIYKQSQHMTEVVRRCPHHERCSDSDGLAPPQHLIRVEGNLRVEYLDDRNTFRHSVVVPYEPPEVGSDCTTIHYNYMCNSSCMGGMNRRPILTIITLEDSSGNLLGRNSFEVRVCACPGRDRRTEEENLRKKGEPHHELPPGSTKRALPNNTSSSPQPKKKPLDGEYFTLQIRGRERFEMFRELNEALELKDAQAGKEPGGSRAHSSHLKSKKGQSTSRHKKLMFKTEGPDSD

**Q.** What does the source list for COCCCOc1ccnc(CS(=O)c2nc3ccccc3[nH]2)c1C (stereo unspecified)?
**A.** activation [1]: -8.47% and 40% and -11.5%; Potency [2]: inactive; Potency [3]: inactive; Potency [4]: inactive; Potency [5]: inactive; Potency [6]: inactive; Potency [7]: inactive

**Q.** Which Potency [1] does the source give for Cn1cncc1C(N)(c1ccc(Cl)cc1)c1ccc2c(c1)c(-c1cccc(Cl)c1)cc(=O)n2C (stereo unspecified) here?
**A.** 26.9 µM (active)

**Q.** What about the Potency [2] of the same compound?
**A.** inactive

**Q.** What about the Potency [3] of the same compound?
**A.** inactive

**Q.** And the Potency [4]?
**A.** inactive

**Q.** What about the Potency [8] of the same compound?
**A.** 5.25 µM (active)

**Q.** And the Potency [9]?
**A.** 0.263 µM (active)

**Q.** And the Potency [6]?
**A.** 0.372 µM (active)

**Q.** What about the Potency [10] of the same compound?
**A.** 4.17 µM (active)

**Q.** And the Potency [7]?
**A.** 20.9 µM (active)

**Q.** What does the source list for C[C@@H](NC(=O)c1ncnc(N)c1Cl)c1ncc(C(=O)Nc2cc(C(F)(F)F)c(Cl)cn2)s1?
**A.** activation [1]: 19.6%; Potency [2]: inactive; Potency [3]: inactive; Potency [4]: inactive; Potency [9]: 2.35 µM (active); Potency [6]: 8.33 µM (active)

**Q.** What does the source list for CCC1=C(C)CN(C(=O)NCCc2ccc(S(=O)(=O)NC(=O)NC3CCC(C)CC3)cc2)C1=O (stereo unspecified)?
**A.** activation [1]: -11% and 10.7% and 1.91%; Potency [2]: inactive; Potency [3]: inactive; Potency [4]: inactive; Potency [8]: inactive; Potency [9]: inactive; Potency [6]: inactive; Potency [10]: inactive; Potency [7]: inactive

**Q.** With O=C(Nc1cccnc1)N1CCC(Cc2cccc(Oc3ccc(C(F)(F)F)cn3)c2)CC1 as the compound, how does the activation [1] read?
**A.** -5.98% and -11%

**Q.** What about the Potency [2] of the same compound?
**A.** inactive

**Q.** And the Potency [3]?
**A.** inactive

**Q.** And the Potency [4]?
**A.** inactive

**Q.** What about the Potency [6] of the same compound?
**A.** 26.3 µM (active)

**Q.** What about the Potency [10] of the same compound?
**A.** 20.9 µM (active)

**Q.** What does the source list for O=C(NC[C@H](O)CN1CCc2ccccc2C1)c1cc(NC2COC2)ncn1?
**A.** activation [1]: 11.2% and -21.4%; Potency [2]: inactive; Potency [3]: inactive; Potency [4]: inactive; Potency [9]: inactive; Potency [6]: inactive; Potency [10]: inactive; Potency [7]: inactive

**Q.** Which activation [1] does the source give for CC(C)n1cnc2c(NCCc3ccc(O)cc3)nc(-c3csc4ccccc34)nc21 here?
**A.** 28% and 17.7%

**Q.** And the Potency [2]?
**A.** inactive

**Q.** What about the Potency [3] of the same compound?
**A.** inactive

**Q.** What about the Potency [4] of the same compound?
**A.** inactive

**Q.** What about the Potency [5] of the same compound?
**A.** 20.9 µM (active)

**Q.** And the Potency [10]?
**A.** 20.9 µM (active)

**Q.** And the Potency [7]?
**A.** 20.9 µM (active)

**Q.** What does the source list for O=C1Nc2ccc(Cl)cc2[C@@](C#CC2CC2)(C(F)(F)F)O1?
**A.** activation [1]: 17.5% and 0%; Potency [2]: inactive; Potency [3]: inactive; Potency [4]: inactive; Potency [8]: 23.5 µM (active) and 20.9 µM (active); Potency [6]: inactive

**Q.** With CN[C@@H](C)C(=O)N[C@H]1CN(C(=O)CC(C)C)CC[C@H]2CC[C@@H](C(=O)NC(c3ccccc3)c3ccccc3)N2C1=O as the compound, how does the activation [1] read?
**A.** 28.1%

**Q.** And the Potency [2]?
**A.** inactive

**Q.** What about the Potency [3] of the same compound?
**A.** inactive

**Q.** What about the Potency [4] of the same compound?
**A.** inactive

**Q.** What about the Potency [7] of the same compound?
**A.** inactive

**Q.** Which activation [1] does the source give for COc1ccc2c(Oc3ccc(NC(=O)c4c(C)n(CC(C)(C)O)n(-c5ccccc5)c4=O)nc3)ccnc2c1 here?
**A.** 16.6% and 11.9%

**Q.** What about the Potency [2] of the same compound?
**A.** inactive

**Q.** And the Potency [3]?
**A.** inactive

**Q.** And the Potency [4]?
**A.** inactive

**Q.** And the Potency [8]?
**A.** 0.372 µM (active)

**Q.** And the Potency [9]?
**A.** 3.32 µM (active)

**Q.** Which results are given for O=C1[C@H](CC[C@H](O)c2ccc(F)cc2)[C@@H](c2ccc(O)cc2)N1c1ccc(F)cc1?
**A.** activation [1]: -8.47% and 7.16%; Potency [2]: inactive; Potency [3]: inactive; Potency [4]: inactive; Potency [8]: 16.6 µM (active)

**Q.** Which activation [1] does the source give for CN(C(=O)c1ccc(F)cc1C(F)(F)F)C1CCN(c2nnc(-c3ccnn3C)c3ccccc23)CC1 here?
**A.** 36.5% and 1.43%

**Q.** And the Potency [2]?
**A.** inactive

**Q.** What about the Potency [3] of the same compound?
**A.** inactive

**Q.** And the Potency [4]?
**A.** inactive

**Q.** And the Potency [8]?
**A.** 16.6 µM (active)

**Q.** And the Potency [6]?
**A.** inactive

**Q.** And the Potency [7]?
**A.** inactive

**Q.** What does the source list for COc1cc(O)cc2c1C(=O)OC(C)CCCCCCC2 (stereo unspecified)?
**A.** activation [1]: 1.79%; Potency [2]: inactive; Potency [11]: inactive; Potency [4]: inactive

**Q.** Which results are given for O=C1NC(Cc2c[nH]c3ccccc23)C(=O)NC1Cc1c[nH]c2ccccc12 (stereo unspecified)?
**A.** activation [1]: 14.5%; Potency [2]: inactive; Potency [4]: inactive

**Q.** Which activation [1] does the source give for C[C@@H]1O[C@@H](O[C@@H]2[C@@H](O)[C@H](O[C@H]3[C@H](O[C@H]4CC[C@@]5(C)C(CC[C@]6(C)C5CC=C5[C@@H]7CC(C)(C)CC[C@]7(C(=O)O[C@@H]7O[C@H](CO)[C@@H](O)[C@H](O)[C@H]7O)CC[C@]56C)C4(C)C)O[C@H](C(=O)O)[C@@H](O)[C@@H]3O)OC[C@H]2O)[C@H](O)[C@H](O)[C@H]1O (stereo partly specified) here?
**A.** -27.5%

**Q.** What about the Potency [2] of the same compound?
**A.** inactive

**Q.** What about the Potency [4] of the same compound?
**A.** inactive
